Reference: PubChem BioAssay (Tox21)
Records with an inconclusive call do not appear. The source made the active and inactive calls. Unless noted, calls follow the shape of the dose curve; as a rule, active = well fitted cell-killing curve with a large enough effect in the repeat runs; inconclusive = weak or mixed curves, or effect the other way; inactive = flat fitted curve, though single readings scatter. Positions of bridges follow the written chain, without caps; N, C: chain ends. Non-standard residues stand in square brackets, D forms with d. Residues, ends and D or L forms follow the SMILES beside them. *: point of attachment. pGlu = O=C1CC[C@@H](C(=O)O)N1; X2 = CC[C@H](C)CCCCC(=O)*; Thz = O=C(O)[C@@H]1CSCN1; Dab = NCC[C@H](N)C(=O)O

Assay: qHTS assay to identify small molecule antagonists of the estrogen receptor alpha (ER-alpha) signaling pathway using the BG1 cell line (AID 743080; calls by dose curve;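 also: BG1 cells stimulated with 17beta-estradiol alongside compound; nearly all actives have a fitted effect of over 25% in size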)
Details: BG1Luc4E2 ERE-luciferase antagonist mode, luminescence; series mostly up to 70.3 µM; activity change, negative = inhibition: at the top concentration
Method in brief: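 Luminescence from a 4×ERE-luciferase reporter in BG1-Luc-4E2 cells served as read-out. Cells, pre-cultured 5 days in stripped-serum phenol-red-free medium, were exposed to compound with 17beta-estradiol co-stimulation for 21.5 h at 37 C.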
% is scaled to controls: 0 for no effect and ±100 for the full control effect.

| SMILES | activity change, negative = inhibition |
| --- | --- |
| CC(O)[C@H]1CC[C@H]2[C@@H]3CC[C@@H]4C[C@@H](O)CC[C@]4(C)[C@H]3CC[C@]12C (some centres not stated) | -1.55% (inactive) |
| CC(=O)N(CC(C)C(=O)O)c1c(I)cc(I)c(N)c1I (configuration not stated) | -0.0941% [at 32.5 µM] (inactive) |
| CCN1C(=O)NC(c2ccccc2)C1=O (configuration not stated) | 2.92% [at 32.5 µM] (inactive) |

Assay: qHTS assay to identify small molecule antagonists of the estrogen receptor alpha (ER-alpha) signaling pathway using the BG1 cell line - cell viability counter screen (AID 743081);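 also: compound given together with 17beta-estradiol as the ER stimulus; nearly all actives have a fitted effect of over 45% in size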; also: potency is read from the fitted curve at half-maximal effect
Details: BG1Luc4E2 viability, CellTiter-Fluor, 22 h; series mostly up to 70.3 µM; activity change, negative = cytotoxicity: at the top concentration

| SMILES | Potency | activity change, negative = cytotoxicity |
| --- | --- | --- |
| CCCCCCCCCCCCCCCCOCCOCCOCCOCCOCCOCCOCCOCCOCCOCCOCCOCCOCCOCCOCCOCCOCCOCCOCCOCCO | 23.7 µM (active) | – |
| c1ccc2cc(C3=NCCN3)ccc2c1 | – | 2.16% (inactive) |
| CCC[C@@H]1C[C@@H](C(=O)N[C@@H]([C@H]2O[C@H](SC)[C@H](O)[C@@H](O)[C@H]2O)[C@H](C)Cl)N(C)C1 | – | 10.5% (inactive) |
| O.O=C([O-])CC([S-])C(=O)[O-].[Au+].[Na+].[Na+] (configuration not stated) | – | 19.8% (inactive) |
| C=CC1=C(C)C2=CC3=NC(=C(CC(=O)[O-])C4=NC(=C(C)C4=C([O-])[O-])C=c4[n-]c(c(C)c4CC)=CC1=N2)C(CCC(=O)[O-])C3C.[Cu+2].[Na+].[Na+].[Na+] (configuration not stated) | 29.8 µM (active) | – |
| O=C1CC[C@@H](C(=O)N2CSC[C@H]2C(=O)O)N1 ([pGlu]-[Thz]-OH) | – | 1.48% (inactive) |
| CN1[C@@H]2CCC[C@H]1CC(NC(=O)c1nn(C)c3ccccc13)C2 (some centres not stated) | – | 5.48% (inactive) |
| COc1cc(/C=C/C(=O)N2CCN(CC(=O)N3CCCC3)CC2)cc(OC)c1OC | – | 9.12% (inactive) |
| CC(=O)N[C@@H]1C(O[C@H]2O[C@H](C(=O)O)C(O)[C@H](O)[C@H]2O)[C@H](O)[C@@H](CO)O[C@H]1O[C@@H]1C(C(=O)O)O[C@@H](O[C@H]2[C@H](O)[C@@H](CO)OC(O)[C@@H]2NC(C)=O)[C@H](O)[C@H]1O (some centres not stated) | – | 1.17% (inactive) |
| COC(=O)[C@H]1[C@H]2C[C@@H]3c4[nH]c5cc(OC)ccc5c4CCN3C[C@H]2C[C@@H](OC(=O)/C=C/c2cc(OC)c(OC)c(OC)c2)[C@@H]1OC | – | -5.63% [at 32.5 µM] (inactive) |
| CC(C)[C@H](N)C(=O)OCC(CO)OCn1cnc2c(=O)[nH]c(N)nc21 (some centres not stated) | – | 10.3% (inactive) |
| N[C@H](CCC(=O)O)C(=O)O | – | -24.9% (inactive) |
| CC1(C)[C@@H]2CC[C@@]1(C)[C@H](OC(=O)CSC#N)C2 | – | 0.0267% (inactive) |
| OC[C@H]1O[C@@H](n2cnc3c2NC=NC[C@H]3O)C[C@@H]1O | – | 9.59% (inactive) |
| CCC(=O)OCC(=O)[C@@]1(OC(=O)CC)[C@@H](C)C[C@H]2[C@@H]3CCC4=CC(=O)C=C[C@]4(C)[C@@]3(Cl)[C@@H](O)C[C@@]21C | – | -13% (inactive) |
| CC(C)[C@@H](C)/C=C/[C@@H](C)[C@H]1CC[C@H]2/C(=C/C=C3\C[C@@H](O)CC[C@@H]3C)CCC[C@]12C | – | -3.02% (inactive) |
| CC(=O)O[C@H]1CC[C@@]2(C)C(=CC[C@@H]3[C@@H]2CC[C@]2(C)C(c4cccnc4)=CC[C@@H]32)C1 | – | 0.872% (inactive) |
| CCOC(=O)c1c[nH]c2cc(OCC(C)C)c(OCC(C)C)cc2c1=O | – | -2.99% (inactive) |
| Cc1ccc(C2(O)CCN(CCCC(=O)c3ccc(F)cc3)CC2)cc1 | – | -8.28% (inactive) |
| CN1c2c(nc(N)[nH]c2=O)NCC1CNc1ccc(C(=O)NC(CCC(=O)O)C(=O)O)cc1 (configuration not stated) | – | 5.15% (inactive) |
| COc1ccc2cc([C@H](C)CO)ccc2c1 | – | 2.85% (inactive) |
| COc1cc(NCCCC(C)N)c2ncccc2c1 (configuration not stated) | 18.8 µM (active) | – |
| CC1(C)N=C(N)N=C(N)N1c1ccc(Cl)cc1 | – | -11.8% (inactive) |
| CC[C@H](C)CCCCC(=O)N[C@@H](CCN)C(=O)N[C@H](C(=O)N[C@@H](CCN)C(=O)N[C@H]1CCNC(=O)[C@@H]([C@H](C)O)NC(=O)[C@H](CCN)NC(=O)[C@H](CCN)NC(=O)[C@H](CC(C)C)NC(=O)[C@@H](CC(C)C)NC(=O)[C@H](CCN)NC1=O)[C@@H](C)O (X2-[Dab]T[Dab][Dab][Dab][dL]L[Dab][Dab][dT]; lactam 4-C) | – | -7.1% [at 32.5 µM] (inactive) |
| Cc1cccc(C)c1Nc1ncccc1C(=O)O | – | -1.29% (inactive) |
| CN[C@@H]1[C@@H](O)[C@@H](O[C@@H]2[C@@H](O)[C@H](O[C@H]3O[C@H](CN)[C@@H](O)[C@H](O)[C@H]3O)[C@@H](N)C[C@H]2NC(=O)C(O)CN)OC[C@]1(C)O (some centres not stated) | – | 0.207% (inactive) |
| CO/N=C(\C(=O)N[C@@H]1C(=O)N2C(C(=O)O)=CCS[C@H]12)c1csc(N)n1 | – | -6.57% (inactive) |
| CC(C)C(=O)OCC(=O)[C@@]12O[C@H](C3CCCCC3)O[C@@H]1C[C@H]1[C@@H]3CCC4=CC(=O)C=C[C@]4(C)[C@H]3[C@@H](O)C[C@@]12C | – | 0.0861% (inactive) |
| O=C(O)CCC/C=C\C[C@@H]1[C@@H](/C=C/[C@@H](O)COc2cccc(Cl)c2)[C@H](O)C[C@@H]1O | – | 15.1% (inactive) |
